Laboratory results reported in paper PMC9838217, “Structure of SALL4 zinc finger domain reveals link between AT-rich DNA binding and Okihiro syndrome”.
Residue numbers refer to the chain shown, from its start.

What was measured:
Assay in all cases: HT-SELEX; high values mean tight binding
Settings in all cases: protein: recombinant; vector His6-GST; dsDNA, one strand shown
SALL4 ZFC4 WT (HT-SELEX) = molecular target: T1, SALL4 ZFC4 WT (HT-SELEX) (Mus musculus, UniProt Q8BX22 870-940)
T1 sequence: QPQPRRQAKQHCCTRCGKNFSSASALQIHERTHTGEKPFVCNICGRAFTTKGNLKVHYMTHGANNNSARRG
How it was run: (§1)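 DNA from a random library (1.5 µg in the first cycle, 200 ng afterwards) was incubated with purified recombinant mouse SALL4 zinc finger cluster 4, residues 870–940 (1 µg), for 10 min at room temperature in 100 µl buffer: 10 mM Tris–HCl pH 7.5, 50 mM NaCl, poly(dI-dC), DTT. Bound complexes were pulled down on Ni2+ beads, washed and PCR-amplified, and the selection was repeated for up to 6 cycles in triplicate. MiSeq reads were scanned for 6-mers, and binding signal is each canonical k-mer's read fraction as fold change over the initial random library.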

[1] = molecular target: T2, SALL4 ZFC4 R900W (HT-SELEX) (Mus musculus, UniProt Q8BX22 870-940, R900W)
T2 sequence: T1 sequence with R31W
How it was run: as §1

[2] = molecular target: T3, SALL4 ZFC4 G921D (HT-SELEX) (Mus musculus, UniProt Q8BX22 870-940, G921D)
T3 sequence: T1 sequence with G52D
How it was run: as §1

Sequence	binding signal (SALL4 ZFC4 WT (HT-SELEX))	binding signal [1]	binding signal [2]
CACTGA	0.799 ± 0.0339 fold-change vs cycle 0	0.912 ± 0.0516 fold-change vs cycle 0	0.949 ± 0.00436 fold-change vs cycle 0
AACTAC	1.27 ± 0.0931 fold-change vs cycle 0	1.37 ± 0.099 fold-change vs cycle 0	1.32 ± 0.108 fold-change vs cycle 0
CCTCGA	0.415 ± 0.0275 fold-change vs cycle 0	0.51 ± 0.0259 fold-change vs cycle 0	0.594 ± 0.0635 fold-change vs cycle 0
GTTGAA	1.18 ± 0.0583 fold-change vs cycle 0	1.34 ± 0.0591 fold-change vs cycle 0	1.3 ± 0.109 fold-change vs cycle 0
AGAAAG	1.31 ± 0.0378 fold-change vs cycle 0	1.52 ± 0.0945 fold-change vs cycle 0	1.36 ± 0.112 fold-change vs cycle 0
GATTAC	1.43 ± 0.106 fold-change vs cycle 0	1.54 ± 0.0979 fold-change vs cycle 0	1.45 ± 0.0912 fold-change vs cycle 0
GCCATA	0.544 ± 0.0118 fold-change vs cycle 0	0.556 ± 0.0265 fold-change vs cycle 0	0.681 ± 0.0554 fold-change vs cycle 0
AGTCCC	0.468 ± 0.0376 fold-change vs cycle 0	0.54 ± 0.0297 fold-change vs cycle 0	0.65 ± 0.0407 fold-change vs cycle 0
ATCTAC	1.31 ± 0.0255 fold-change vs cycle 0	1.41 ± 0.0427 fold-change vs cycle 0	1.38 ± 0.0966 fold-change vs cycle 0
ACAGAG	0.763 ± 0.0507 fold-change vs cycle 0	0.916 ± 0.013 fold-change vs cycle 0	0.96 ± 0.0385 fold-change vs cycle 0
AGTTAC	1.44 ± 0.0411 fold-change vs cycle 0	1.56 ± 0.0396 fold-change vs cycle 0	1.49 ± 0.117 fold-change vs cycle 0
AGATGG	0.853 ± 0.0339 fold-change vs cycle 0	0.933 ± 0.00507 fold-change vs cycle 0	0.962 ± 0.0157 fold-change vs cycle 0
GAGCTA	0.677 ± 0.0225 fold-change vs cycle 0	0.747 ± 0.0353 fold-change vs cycle 0	0.858 ± 0.0136 fold-change vs cycle 0
ACTTTA	1.93 ± 0.117 fold-change vs cycle 0	1.99 ± 0.146 fold-change vs cycle 0	1.75 ± 0.227 fold-change vs cycle 0
GAGAAC	0.84 ± 0.00885 fold-change vs cycle 0	1 ± 0.0376 fold-change vs cycle 0	1.04 ± 0.00942 fold-change vs cycle 0
TAAAGA	2.04 ± 0.114 fold-change vs cycle 0	2.15 ± 0.111 fold-change vs cycle 0	1.82 ± 0.201 fold-change vs cycle 0
AGAAGG	0.864 ± 0.0399 fold-change vs cycle 0	1.05 ± 0.055 fold-change vs cycle 0	0.997 ± 0.0501 fold-change vs cycle 0
TCCCAA	0.743 ± 0.0235 fold-change vs cycle 0	0.826 ± 0.0256 fold-change vs cycle 0	0.872 ± 0.0393 fold-change vs cycle 0
ACCCCA	0.468 ± 0.0336 fold-change vs cycle 0	0.525 ± 0.0104 fold-change vs cycle 0	0.602 ± 0.0476 fold-change vs cycle 0
ATTCCA	1.45 ± 0.0836 fold-change vs cycle 0	1.44 ± 0.0779 fold-change vs cycle 0	1.38 ± 0.106 fold-change vs cycle 0

Sequence	binding signal (SALL4 ZFC4 WT (HT-SELEX))	binding signal [1]	binding signal [2]
AAATGA	2.02 ± 0.088 fold-change vs cycle 0	1.91 ± 0.0687 fold-change vs cycle 0	1.75 ± 0.132 fold-change vs cycle 0
ACCGAT	0.687 ± 0.0287 fold-change vs cycle 0	0.745 ± 0.0142 fold-change vs cycle 0	0.862 ± 0.0275 fold-change vs cycle 0
AGGTCG	0.312 ± 0.0215 fold-change vs cycle 0	0.372 ± 0.0129 fold-change vs cycle 0	0.511 ± 0.0677 fold-change vs cycle 0
CTGAGC	0.348 ± 0.00959 fold-change vs cycle 0	0.42 ± 0.0161 fold-change vs cycle 0	0.535 ± 0.0354 fold-change vs cycle 0
AACATG	1.25 ± 0.0212 fold-change vs cycle 0	1.38 ± 0.0255 fold-change vs cycle 0	1.32 ± 0.0877 fold-change vs cycle 0
AAATTA	3.81 ± 0.372 fold-change vs cycle 0	2.45 ± 0.183 fold-change vs cycle 0	2.13 ± 0.261 fold-change vs cycle 0
CAACGA	0.626 ± 0.036 fold-change vs cycle 0	0.7439 ± 0.00396 fold-change vs cycle 0	0.81 ± 0.0225 fold-change vs cycle 0
ACTAGA	1.39 ± 0.0596 fold-change vs cycle 0	1.52 ± 0.0902 fold-change vs cycle 0	1.41 ± 0.142 fold-change vs cycle 0
AATCGC	0.437 ± 0.0162 fold-change vs cycle 0	0.483 ± 0.0175 fold-change vs cycle 0	0.628 ± 0.0598 fold-change vs cycle 0
CATACC	0.854 ± 0.0198 fold-change vs cycle 0	0.927 ± 0.0242 fold-change vs cycle 0	0.944 ± 0.0221 fold-change vs cycle 0
CTATCC	0.843 ± 0.0485 fold-change vs cycle 0	0.98 ± 0.0213 fold-change vs cycle 0	0.977 ± 0.0393 fold-change vs cycle 0
GTACGA	0.706 ± 0.0277 fold-change vs cycle 0	0.794 ± 0.0311 fold-change vs cycle 0	0.843 ± 0.0399 fold-change vs cycle 0
CAAGGA	0.866 ± 0.0298 fold-change vs cycle 0	1.02 ± 0.0119 fold-change vs cycle 0	1.01 ± 0.0394 fold-change vs cycle 0
GGTACA	0.743 ± 0.0263 fold-change vs cycle 0	0.823 ± 0.0156 fold-change vs cycle 0	0.894 ± 0.0191 fold-change vs cycle 0
CTAAGC	0.7 ± 0.0291 fold-change vs cycle 0	0.793 ± 0.0207 fold-change vs cycle 0	0.857 ± 0.014 fold-change vs cycle 0
AAGTCG	0.537 ± 0.0353 fold-change vs cycle 0	0.634 ± 0.0134 fold-change vs cycle 0	0.747 ± 0.0488 fold-change vs cycle 0
AGAAAC	1.21 ± 0.0656 fold-change vs cycle 0	1.36 ± 0.0395 fold-change vs cycle 0	1.31 ± 0.0847 fold-change vs cycle 0
ATCAAC	1.34 ± 0.0602 fold-change vs cycle 0	1.45 ± 0.0864 fold-change vs cycle 0	1.42 ± 0.0753 fold-change vs cycle 0
ACCAGG	0.477 ± 0.0177 fold-change vs cycle 0	0.564 ± 0.0161 fold-change vs cycle 0	0.658 ± 0.055 fold-change vs cycle 0
ATTCAA	1.94 ± 0.125 fold-change vs cycle 0	1.97 ± 0.115 fold-change vs cycle 0	1.79 ± 0.158 fold-change vs cycle 0

Sequence	binding signal (SALL4 ZFC4 WT (HT-SELEX))	binding signal [1]	binding signal [2]
ATGTAC	1.295 ± 0.0117 fold-change vs cycle 0	1.38 ± 0.0189 fold-change vs cycle 0	1.32 ± 0.0512 fold-change vs cycle 0
CGCATA	0.489 ± 0.0286 fold-change vs cycle 0	0.499 ± 0.00702 fold-change vs cycle 0	0.636 ± 0.061 fold-change vs cycle 0
CATGCC	0.31 ± 0.0224 fold-change vs cycle 0	0.354 ± 0.0129 fold-change vs cycle 0	0.48 ± 0.0491 fold-change vs cycle 0
ACTGTG	0.743 ± 0.0431 fold-change vs cycle 0	0.842 ± 0.0558 fold-change vs cycle 0	0.876 ± 0.035 fold-change vs cycle 0
CCTTTC	0.765 ± 0.031 fold-change vs cycle 0	0.942 ± 0.0414 fold-change vs cycle 0	0.934 ± 0.0409 fold-change vs cycle 0
GAATTA	2.39 ± 0.113 fold-change vs cycle 0	1.95 ± 0.0992 fold-change vs cycle 0	1.75 ± 0.12 fold-change vs cycle 0
CTCTCA	0.878 ± 0.0209 fold-change vs cycle 0	0.992 ± 0.023 fold-change vs cycle 0	1.04 ± 0.0372 fold-change vs cycle 0
AGACAG	0.803 ± 0.00959 fold-change vs cycle 0	0.914 ± 0.0204 fold-change vs cycle 0	0.943 ± 0.0351 fold-change vs cycle 0
CGATCA	0.683 ± 0.0475 fold-change vs cycle 0	0.7718 ± 0.00739 fold-change vs cycle 0	0.896 ± 0.0609 fold-change vs cycle 0
AGGACT	0.864 ± 0.0148 fold-change vs cycle 0	0.994 ± 0.0593 fold-change vs cycle 0	1.02 ± 0.0375 fold-change vs cycle 0
CAGCAG	0.333 ± 0.0334 fold-change vs cycle 0	0.387 ± 0.024 fold-change vs cycle 0	0.523 ± 0.0543 fold-change vs cycle 0
ATAGGA	1.48 ± 0.0224 fold-change vs cycle 0	1.56 ± 0.056 fold-change vs cycle 0	1.45 ± 0.0712 fold-change vs cycle 0
CAGTCA	0.794 ± 0.0288 fold-change vs cycle 0	0.925 ± 0.0192 fold-change vs cycle 0	0.946 ± 0.028 fold-change vs cycle 0
AGGCTC	0.313 ± 0.0334 fold-change vs cycle 0	0.399 ± 0.014 fold-change vs cycle 0	0.546 ± 0.0493 fold-change vs cycle 0
ACTCTA	1.37 ± 0.0421 fold-change vs cycle 0	1.48 ± 0.0703 fold-change vs cycle 0	1.43 ± 0.113 fold-change vs cycle 0
AACGTC	0.624 ± 0.0116 fold-change vs cycle 0	0.722 ± 0.0138 fold-change vs cycle 0	0.813 ± 0.0314 fold-change vs cycle 0
TACATA	2.44 ± 0.175 fold-change vs cycle 0	2.02 ± 0.121 fold-change vs cycle 0	1.78 ± 0.178 fold-change vs cycle 0
GGTCTA	0.681 ± 0.0386 fold-change vs cycle 0	0.794 ± 0.0243 fold-change vs cycle 0	0.8869 ± 0.005 fold-change vs cycle 0
ATATGC	1.17 ± 0.106 fold-change vs cycle 0	1.07 ± 0.0294 fold-change vs cycle 0	1.13 ± 0.0399 fold-change vs cycle 0
CTCCTA	0.926 ± 0.0641 fold-change vs cycle 0	1.07 ± 0.0219 fold-change vs cycle 0	1.05 ± 0.0362 fold-change vs cycle 0
